The campaign covered roughly 330,000 compounds. About 1,700 (0.52%) were called active. The call rests on the fitted dose curve; in most records, active means well fitted inhibition curve with a large enough effect; inconclusive means small, poorly fitted or top-dose-only effect; inactive means no such curve, though single readings can be large or run the other way. The sample as a whole holds a higher share of actives than the screen did.
Potency means the concentration at half of the fitted maximal effect.

Beta-lactamase (Escherichia coli (strain K12)), sequence (P00811 whole entry, looked up): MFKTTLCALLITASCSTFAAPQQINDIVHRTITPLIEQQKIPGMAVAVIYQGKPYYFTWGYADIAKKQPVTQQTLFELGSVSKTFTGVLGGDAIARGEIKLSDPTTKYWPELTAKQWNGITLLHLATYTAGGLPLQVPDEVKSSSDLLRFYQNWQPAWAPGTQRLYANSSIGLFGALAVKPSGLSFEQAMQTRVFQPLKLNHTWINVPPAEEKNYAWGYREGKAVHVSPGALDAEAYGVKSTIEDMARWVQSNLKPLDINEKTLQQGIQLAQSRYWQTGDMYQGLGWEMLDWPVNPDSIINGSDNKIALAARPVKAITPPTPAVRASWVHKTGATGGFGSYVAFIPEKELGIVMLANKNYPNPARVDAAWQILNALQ

This experiment has as its target Beta-lactamase (Escherichia coli (strain K12)) (UniProt P00811). The experiment can be described thus: qHTS Inhibitors of AmpC Beta-Lactamase (assay without detergent). Further: nearly all actives have a fitted effect of over 20% in size.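 On activity change, negative = inhibition: plate controls were no compound for no effect and no enzyme for full effect.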 The conditions noted are these: AmpC nitrocefin hydrolysis, absorbance 480 nm, 0.0001% Triton; series mostly up to 57.1 µM; activity change, negative = inhibition: at the top concentration. Put shortly:
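20 mM phosphate pH 7.0 + 0.01% (detergent screen) or 0.0001% Triton X-100; 5.3 nM AmpC reagent; cpd preinc 15 min RT; nitrocefin (800 uM stock) to start; A480 q20 s × 4 min; Activity was normalised to no-enzyme and no-compound control wells.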
Background: qHTS replaces the single test concentration by a dilution series.
Take `COc1ccc(CC2c3cc(OC)c(OC)cc3CC[N+]2(C)CCC(=O)OCCCCCOC(=O)CC[N+]2(C)CCc3cc(OC)c(OC)cc3C2Cc2ccc(OC)c(OC)c2)cc1OC` (stereo unspecified): the “activity change, negative = inhibition” value is 145% (inactive).

Regarding `COc1ccc(CCNC(=O)C(=O)NCC2CCCN2S(=O)(=O)c2cccs2)cc1OC` (stereo unspecified), the Potency is 31.6 µM (active).

On to `O=C(CN(c1cccc(Cl)c1)S(=O)(=O)c1ccccc1)NN=C1CCCC1`, for which the “activity change, negative = inhibition” value is -55.4% (inactive).

In the case of `CN(C)c1ccc(C(CNC(=O)c2ccc(F)cc2)c2c[nH]c3ccccc23)cc1` (stereo unspecified), the Potency is 14.1 µM (active).

For the compound `O=C(COc1ccc([N+](=O)[O-])cc1)Nc1cccc(C(=O)Nc2ccccc2C(=O)O)c1`, the “activity change, negative = inhibition” value is 0.212% (inactive).

As for `CCc1ccc(CN(C)C(C)C(=O)Nc2ccc(S(=O)(=O)N3CCCC3)cc2)cc1` (stereo unspecified), the “activity change, negative = inhibition” value is 3.82% (inactive).

For the compound `CC(C)CC1(C)NC(=O)N(CC(=O)Nc2ccc3c(c2)OCCO3)C1=O` (stereo unspecified), the “activity change, negative = inhibition” value was -18.8% (inactive).

With `Cc1cccc(N2C(=O)SC(SC(=Nc3ccccc3)Nc3ccccc3)C2=O)c1` (stereo unspecified), the “activity change, negative = inhibition” value was -30.1% (inactive).

Regarding `COC(=O)c1ccc(NC(=O)CSc2nnc(Cc3cccn3C)n2-c2ccc(F)cc2)cc1`, the “activity change, negative = inhibition” value was 144% (inactive).

Take `O=C(c1cc2cc(Br)cc(Br)c2oc1=O)N1CCOCC1`: the “activity change, negative = inhibition” value is -18.2% (inactive).

`Cc1ccc(NC(=O)CCNC(=O)c2ccc([N+](=O)[O-])cc2)cc1S(=O)(=O)N1CCOCC1`: the “activity change, negative = inhibition” value was -16.7% (inactive).

Regarding `Cc1ccc(CCC(=O)Nc2ncc(Cc3cc(Cl)ccc3Cl)s2)o1`, the Potency was 20 µM (active).

Take `CC(O)c1nc2c(c(=O)n(C)c(=O)n2C)n1C` (stereo unspecified): the “activity change, negative = inhibition” value was -0.321% (inactive).

In the case of `O=C(CCc1ccccc1F)N1CCN(c2ccccc2)CC1`, the “activity change, negative = inhibition” value is 12.6% (inactive).

`O=C(NCCc1ccco1)C(=O)NCCC1CCCCN1S(=O)(=O)c1ccccc1` (stereo unspecified): the “activity change, negative = inhibition” value is -16.1% (inactive).

Regarding `O=c1cc(O)nc(SCc2ccccc2Cl)[nH]1`, the Potency was 3.16 µM (active).

Consider `O=C(OCC1O[C@@H](OC(=O)c2cc(O)c(O)c(O)c2)[C@@H](OC(=O)c2cc(O)c(O)c(O)c2)[C@@H](OC(=O)c2cc(O)c(O)c(O)c2)[C@@H]1OC(=O)c1cc(O)c(O)c(O)c1)c1cc(O)c(O)c(O)c1` (stereo partly specified), for which the Potency was 1 µM (active).

Regarding `CC(=O)Nc1ccc(NC(=O)CSc2nnc(COc3ccccc3C)n2CC2CCCO2)cc1` (stereo unspecified), the “activity change, negative = inhibition” value was 12.5% (inactive).

As to `CC1CN(c2nc(-c3ccccc3)nnc2-c2ccccc2)CC(C)O1` (stereo unspecified), the “activity change, negative = inhibition” value was 23.1% (inactive).

As for `CCN(C(=O)COC(=O)C1CCN(S(=O)(=O)c2ccc(C)c(C)c2)CC1)C1CCS(=O)(=O)C1` (stereo unspecified), the “activity change, negative = inhibition” value was 114% (inactive).

Consider `Nn1c(SCC(=O)NC(=O)NC2CCCC2)nnc1-c1ccccc1F`, for which the “activity change, negative = inhibition” value is -17.2% (inactive).

As for `Cc1ccc(N=Cc2c(O)cc(C)oc2=O)c(C)c1`, the “activity change, negative = inhibition” value is -18.8% (inactive).

With `Cc1ccc(C(=O)NNC(=O)c2cc3cc4ccccc4nc3s2)cc1`, the Potency was 22.4 µM (active).

Take `CS(=O)(=O)N1CCN(C(=O)CSc2ccccc2)CC1`: the “activity change, negative = inhibition” value is -3.69% (inactive).

For `Cc1ccccc1Cn1nc(C)c(NC(=O)C(F)(F)F)c1C`, the “activity change, negative = inhibition” value is 2.13% (inactive).

With `Cc1csc(=O)n1CC(=O)OCC(=O)N(CC(C)C)c1c(N)n(Cc2ccccc2)c(=O)[nH]c1=O`, the “activity change, negative = inhibition” value is -26.2% (inactive).

Take `O=C(COC(=O)c1ccc(Oc2ccccc2)cc1)Nc1nnc(-c2ccccc2)o1`: the Potency is 12.6 µM (active).

Turning to `CCOc1c2ccc(C(=O)NCc3ccc4c(c3)OCO4)cc2nn1C`, the Potency is 0.316 µM (active).

For `CC(=O)c1c(C)c[nH]c1C`, the “activity change, negative = inhibition” value was -13.8% (inactive).

`C=C(C)Cn1c(N2CCN(CC)CC2)nc2c1c(=O)[nH]c(=O)n2C`: the “activity change, negative = inhibition” value is -4.72% (inactive).

As to `COc1ccccc1CCNC(=O)C(=O)NCCC1CCCCN1S(=O)(=O)c1cccs1` (stereo unspecified), the “activity change, negative = inhibition” value is -16.3% (inactive).

`COc1cccc(NC(=S)N(CCc2c(C)[nH]c3ccccc23)Cc2ccco2)c1`: the “activity change, negative = inhibition” value was -26.2% (inactive).

As for `COC(=O)[C@@H]1CC(O)CN1C(=O)C12CC3CC(CC(C3)C1)C2` (stereo partly specified), the “activity change, negative = inhibition” value is -9.8% (inactive).

In the case of `COc1ccc(CSc2nnnn2-c2ccc(C(=O)O)cc2)cc1`, the “activity change, negative = inhibition” value was -18.9% (inactive).

For the compound `O=C(O)C1CCCN(S(=O)(=O)c2cccc3cccnc23)C1` (stereo unspecified), the “activity change, negative = inhibition” value was -14.6% (inactive).

Turning to `Cc1ccc(C)c(NC(=O)CSc2nnc(Cc3cccn3C)n2-c2ccc(F)cc2)c1`, the “activity change, negative = inhibition” value is 80.5% (inactive).

Values taken from PubChem BioAssay AID485341 (National Center for Advancing Translational Sciences (NCATS), 2010).
